The source of these data is PubChem BioAssay (NCATS).

Inconclusive results are not listed. A call without a number means that no potency is given here. A number with no mark means an inactive call. The source made the active and inactive calls. Calls come from the whole dose curve; as a rule, active = well fitted inhibition curve with a large enough effect; inconclusive = small, poorly fitted or top-dose-only effect; inactive = no such curve, though single readings can be large or run the other way.

This assay has as its system Zika virus NS2B-NS3 protease (linked construct). Nature of the assay: Primary screen NINDS Rhodamine qHTS for Zika virus inhibitors (AID 1347160). Note: nearly all actives have a fitted effect of over 55% in size. Conditions: purified NS2B-NS3 protease, Rhodamine110 substrate fluorescence; series mostly up to 57.1 µM. In a few lines: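 Percent inhibition, normalized to uninhibited and enzyme-free controls, is fitted to a 4-parameter Hill equation. Fluorescence change comes from a 15-min cleavage of 1.5 microM bis-peptide Rhodamine110 substrate by 25 nM linked NS2B-NS3 at room temperature.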
For orientation: In qHTS, concentration-response curves come from the screen itself.
In the case of `CC1(C)CCCC2(C)C(C(=O)O)=CCC12` (stereo not given), the Potency entry is “inactive”.

Take `C/C=C/C=C/[C@@H]1O[C@](O)([C@H](CC)C(=O)NC/C=C/C=C(\C)[C@@H](OC)[C@@H](C)C2OC(/C=C/C=C/C=C(\C)C(=O)c3c(O)cc[nH]c3=O)[C@H](O)[C@@H]2O)[C@H](O)[C@H](O)C1(C)C` (stereo not given in full): the Potency entry was “inactive”.

As to `CC(=O)c1cc2c(cc1O)OC(C)(C)C=C2`, the Potency result is “inactive”.

`COC(=O)C1=CO[C@@H](O[C@@H]2O[C@H](CO)[C@@H](O)[C@H](O)[C@H]2O)[C@H]2[C@@H]1CC(OC)O[C@@H]2C` (stereo not given in full): the Potency entry is “inactive”.

`COc1cc(Br)c(Nc2nc(-c3c(C)nc4ncccn34)cs2)c(Br)c1`: the Potency entry was “inactive”.

Turning to `N=c1nc2n(cc1F)C1OC(CO)C(O)C1O2` (stereo not given), the Potency result was “inactive”.

Turning to `OC[C@H]1O[C@@H](O[C@H]2[C@H](OCCc3ccccc3)O[C@H](CO)[C@@H](O)[C@@H]2O)[C@H](O)[C@@H](O)[C@@H]1O`, the Potency entry was “inactive”.

For `C[C@H](NC(=O)CCc1nc2ccccc2c(=O)[nH]1)c1ccccc1`, the Potency result is “inactive”.

`CC(=O)SCC(=O)c1ccc(NS(=O)(=O)c2ccc(OCCCN(C)C)cc2)nc1`: the Potency result was “inactive”.

`N[C@@]1(C(=O)O)CC[C@H]2[C@H](C(=O)O)[C@H]21`: the Potency entry is “inactive”.

Consider `COc1ccc(-c2ccc(-c3cn(C(=O)N4CCCCC4c4ccccc4)nn3)cc2)cc1` (stereo not given), for which the Potency result is “inactive”.

For `C=C1C[C@]23C[C@H]1CC[C@H]2[C@]1(C)CCC[C@@](C)(C(=O)O)[C@H]1[C@@H]3C(=O)O`, the Potency result was “inactive”.

As to `O=S(=O)(NCC1CC1)c1ccc(Nc2nccc(N3CCCc4cc(O)ccc43)n2)cc1`, the Potency entry was “inactive”.

`Cc1noc(=O)c2ccc(NC(=O)C(O)(CC(C)(C)c3cccc4c3OCC4)C(F)(F)F)cc12` (stereo not given): the Potency result is “inactive”.

Consider `N#C[C@@H]1C[C@H](F)CN1C(=O)CNC1[C@H]2CN(C(=O)c3ccc(F)cc3)C[C@@H]12` (stereo not given in full), for which the Potency entry is “inactive”.

On to `Cc1cc(Nc2ccc(NC(=O)c3ccc(Nc4ccnc5ccccc45)cc3)cc2)nc(N)n1`, for which the Potency result is “inactive”.

`COc1ccc(CCC(=O)c2c(O)cc(O)cc2O[C@@H]2O[C@H](CO)[C@@H](O)[C@H](O)[C@H]2O)cc1`: the Potency entry was “inactive”.

Consider `C=CC1(C)C=C2C(=O)OC(=O)C3=C(CCCC3(C)C)C2(O)CC1` (stereo not given), for which the Potency result is “inactive”.

`CC1=CC(=O)[C@]2(O[C@@H]3O[C@@H](C)[C@H](O)[C@@H](O)[C@H]3OC(=O)/C=C/c3ccccc3)C=CO[C@@H](O[C@@H]3O[C@H](CO)[C@@H](O)[C@H](O)[C@H]3O)[C@H]12`: the Potency entry is “inactive”.

As for `CCn1cc(NC(=S)Nc2cc(Cl)ccc2OC)c(C(N)=O)n1`, the Potency entry was “inactive”.

With `C[C@@H]1O[C@@H](OC[C@H]2O[C@@H](OC(CCCCc3ccc(O)cc3)CCc3ccc(O)cc3)[C@H](O)[C@@H](O)[C@@H]2O)[C@H](O)[C@H](O)[C@H]1O` (stereo not given in full), the Potency entry is “inactive”.

In the case of `CC[C@]1(O)CC2CN(CCc3c([nH]c4ccccc34)[C@@](C(=O)OC)(c3cc4c(cc3OC)N(C=O)[C@H]3[C@@](O)(C(=O)OC)[C@H](OC(C)=O)[C@]5(CC)C=CCN6CC[C@]43[C@@H]65)C2)C1` (stereo not given in full), the Potency entry is “inactive”.

In the case of `C[C@@H]1O[C@@H](O[C@H]2[C@@H]3C=CO[C@@H](O[C@@H]4O[C@H](CO)[C@@H](O)[C@H](O)[C@H]4O)[C@@H]3[C@@]3(CO)O[C@@H]23)[C@H](OC(=O)/C=C/c2ccccc2)[C@H](O)[C@H]1O`, the Potency entry was “inactive”.

Consider `CCC(O)C(C)C1CCC(C(C)C(=O)O)O1` (stereo not given), for which the Potency entry was “inactive”.

Turning to `COc1cc([C@H]2c3cc(O)c(OC)cc3C[C@@H](CO[C@@H]3O[C@H](CO)[C@@H](O)[C@H](O)[C@H]3O)[C@@H]2CO)ccc1O`, the Potency result is “inactive”.

Regarding `O=C1CC2(CCCC2)[C@H](O)C(=O)N1CCCCN1CCN(c2ncccn2)CC1`, the Potency entry was “inactive”.

Take `CC1=C2C3OC(=O)C(C)C3(O)CCC2(C)CCC1O` (stereo not given): the Potency entry is “inactive”.

For `CO[C@H]1/C=C/C=C/C=C/C[C@H](OC(=O)[C@@H](C)NC(=O)C2CCCCC2)[C@H](C)[C@@H](O)/C(C)=C/CCc2cc(O)cc(c2)NC(=O)C1`, the Potency result is “inactive”.

Regarding `COc1ccc2c(OC)c3ccoc3nc2c1OC`, the Potency result is “inactive”.

Turning to `COc1ccccc1Oc1ccc(N(Cc2cccnc2)S(=O)(=O)CC(F)(F)F)cc1`, the Potency entry is “inactive”.

With `COc1c2c(c(C)c3c1C(=O)OC3)OC1(C)CC(O)C34OC(OC)(CC(OC(C)=O)C3(C)C1C2)OC4(C)C` (stereo not given), the Potency entry is “inactive”.

Take `O=S(=O)(Nc1ccccn1)c1ccc(N=Cc2c(O)[nH]c3ccc4ncsc4c23)cc1`: the activity change, negative = inhibition was 12% [at 10.7 µM].

Turning to `CC1=CC(=O)[C@H]2C(C)(C)CCC[C@]2(C)[C@@]1(O)CO`, the Potency result is “inactive”.

Consider `CC1OC(OC2C(O)C(OC3CCC4(C)C(CCC5(C)C4CC=C4C6CC(C)(COC7OC(CO)C(O)C(O)C7O)CC(O)C6(C)CCC45C)C3(C)C)OC(C(=O)O)C2O)C(O)C(O)C1OC1OCC(O)C(O)C1O` (stereo not given), for which the Potency entry is “inactive”.

`O=C(c1ccccc1)c1ccc2nc(NC(=O)c3csc(C4CCN(c5ncnc6ccsc56)CC4)n3)[nH]c2c1`: the Potency result is “inactive”.

Consider `COC(=O)N1CCC(n2ncc3c(N4CCOCC4)nc(-c4ccc(NC(=O)Nc5ccc(CO)cc5)cc4)nc32)CC1`, for which the Potency result was “inactive”.

Consider `CC1COC(Nc2ccc3ncnc(Nc4ccc(OCc5nccs5)c(Cl)c4)c3c2)=N1` (stereo not given), for which the Potency entry is “inactive”.

Consider `Nc1nc2c(c(=O)[nH]1)C[C@@H](CCc1ccc(C(=O)N[C@@H](CCC(=O)O)C(=O)O)cc1)CN2`, for which the Potency result was “inactive”.

As to `C/C1=C\CCC2=C[C@@H](OC2=O)c2c(C)coc2C1`, the Potency entry was “inactive”.

For the molecule `O=C(Nc1ccccc1)N1CCN(Cc2ccc3ccccc3n2)CC1`, the Potency entry was “inactive”.
